DUSP3 inh = VHR1 phosphatase inhibitors, primary screen, biochemical, absorbance, uHTS. Dual specificity protein phosphatase 3 (Homo sapiens), P51452. recombinant VHR phosphatase, pNPP absorbance. inhibition, % at 13.3 µM. 290,000 compounds, 0.52% hits; in the data active means inhibition above about 50%
MazEF act = activators of E. coli MazEF toxin-antitoxin RNase, primary screen, biochemical, fluorescence, uHTS. activation, % at 20 µM. FAM/BHQ RNA-DNA oligo cleavage fluorescence, 5 h. Endoribonuclease toxin MazF (Escherichia coli (strain K12)), P0AE70. 350,000 compounds, 0.32% hits. AID 504720, 2011; in the data active means activation above about 50%
Bead autofluor = compound fluorescence in toxin protease inhibitor counterscreen; compound autofluorescence counterscreen, microsphere flow cytometry; hits give high values; AID 624483; fluorescence intensity (no concentration beside the values); 360,000 compounds, 3.1% hits; in the data active means fluorescence intensity above about 16000; inconclusive means no clear call, values can overlap the other calls
Anthrax LF prot = Bacillus anthracis LF protease inhibitors, primary screen, biochemical, multiplex microsphere, MLPCN library. Lethal factor (Bacillus anthracis), P15917. multiplex microsphere protease cleavage assay. inhibition, % at 10 µM. 360,000 compounds, 0.12% hits. AID 588501, 2011; further: plate controls were buffer without enzyme for full effect and enzyme alone for no effect
Target sequence (P15917 whole entry, looked up): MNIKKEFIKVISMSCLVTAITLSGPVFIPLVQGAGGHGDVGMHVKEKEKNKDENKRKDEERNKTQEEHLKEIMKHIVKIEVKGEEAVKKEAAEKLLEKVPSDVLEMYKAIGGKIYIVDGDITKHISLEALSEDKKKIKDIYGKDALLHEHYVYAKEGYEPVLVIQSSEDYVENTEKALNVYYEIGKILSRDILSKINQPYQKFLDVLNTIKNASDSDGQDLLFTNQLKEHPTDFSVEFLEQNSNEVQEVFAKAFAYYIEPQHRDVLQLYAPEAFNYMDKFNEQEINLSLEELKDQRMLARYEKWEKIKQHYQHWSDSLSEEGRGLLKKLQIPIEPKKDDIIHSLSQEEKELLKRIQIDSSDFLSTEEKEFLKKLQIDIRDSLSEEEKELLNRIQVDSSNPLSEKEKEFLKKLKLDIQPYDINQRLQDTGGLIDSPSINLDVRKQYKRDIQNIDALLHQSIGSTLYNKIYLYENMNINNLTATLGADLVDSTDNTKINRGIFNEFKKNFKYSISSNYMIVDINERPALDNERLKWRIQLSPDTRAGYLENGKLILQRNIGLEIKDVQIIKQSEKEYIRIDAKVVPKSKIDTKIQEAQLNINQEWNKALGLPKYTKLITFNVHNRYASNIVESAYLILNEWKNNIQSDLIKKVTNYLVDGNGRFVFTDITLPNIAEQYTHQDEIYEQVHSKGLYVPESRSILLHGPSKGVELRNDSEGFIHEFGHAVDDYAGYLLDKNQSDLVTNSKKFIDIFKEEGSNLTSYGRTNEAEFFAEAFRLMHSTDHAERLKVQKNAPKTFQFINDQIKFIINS
BoNT-A LC inh2 = BoNT/A light chain protease inhibitors, primary screen, biochemical, flow cytometry, MLPCN library. Botulinum neurotoxin type A light chain protease (Clostridium botulinum A str. ATCC 3502). multiplex microsphere protease substrate cleavage. inhibition, % at 10 µM. 360,000 compounds, 0.17% hits; further: plate controls were buffer without enzyme for full effect and enzyme alone for no effect
BoNT-F LC inh = BoNT/F light chain protease inhibitors, primary screen, biochemical, flow cytometry, MLPCN library. AID 588497, 2011. Multiplex microsphere protease cleavage assay. inhibition, % at 10 µM. 360,000 compounds, 0.22% hits. Botulinum neurotoxin type F light chain protease (Clostridium botulinum); in the data active means inhibition above about 35%, passing the limit was not always enough; inconclusive means no clear call, values can overlap the other calls; further: plate controls were buffer without enzyme for full effect and enzyme alone for no effect
* = called active by the depositor; u = inconclusive; x = no result shown. Compounds with a hit are over-represented: about 4% of the library has one in this group of screens. Unless noted, no stated cut-off is given here; in the data, active means inhibition above about 30%; inconclusive means no clear call, values can overlap the other calls; inactive means below that.

SMILES	DUSP3 inh	MazEF act	Bead autofluor	Anthrax LF prot	BoNT-A LC inh2	BoNT-F LC inh
COc1ccc(CNC(=O)COc2ccc([N+](=O)[O-])cc2)cc1	5	-5	19432*	-9	2	5
O=C(c1ccc(Br)cc1)N1CCCC(c2nc(-c3cccs3)no2)C1 (centres undefined)	1	3	3850	-7	0	-4
COc1ccc(C(C(=O)NC2CCCC2)N(C(=O)c2ccco2)c2ccc3c(c2)OCO3)cc1OC (centres undefined)	21	-3	2894	-7	0	3
O=C(COc1ccc(Br)cc1)NCCCN1CCCC1=O	x	2	4020	-7	0	-9
COc1ccc(S(=O)(=O)N2CCC(C)CC2)cc1N(C)S(=O)(=O)c1ccccc1	6	-5	6507	-2	-2	14
Cc1onc(-c2ccccc2Cl)c1C(=O)Nc1ccc2c(c1)OCO2	51*	1	u	-2	0	-6
N#CC1=C(N)Oc2cc(O)ccc2C1c1ccccc1 (centres undefined)	-11	4	21140*	0	1	0
CN1CCN(S(=O)(=O)c2ccc(NC(=O)C(C)(C)C)cc2)CC1	10	8	22681*	-1	u	3
O=C1NC(c2ccc(Br)cc2)Nc2sc3c(c21)CCC3 (centres undefined)	34	-12	22598*	-4	1	2
CCOc1cc(C(=O)OCC(=O)c2c(C)[nH]c3ccccc23)ccc1OCC(=O)N1CCOCC1	36	2	21648*	-8	u	-1
O=C(C1CC1)N1CCN(c2ccc(F)cc2)CC1	-4	1	3672	-12	0	15
CC(C)c1ccc(-c2cc(C(=O)N3N=C(C(F)F)CC3(O)C(F)F)c3ccccc3n2)cc1 (centres undefined)	-2	5	10436	-7	-1	-11
COc1ccc(OCC(=O)NCc2ccc(Cl)cc2)cc1	-8	2	3505	11	-3	-10
O=C(NCc1ccco1)c1cc2c(s1)CCCCC2	-1	7	18946*	-19	10	13
COC(=O)[C@@]1(Cc2ccccc2)[C@H]2C(=O)N(C)C(=O)[C@H]2[C@H]2CN(C)C(=NCc3ccccc3)N21	x	6	3992	1	0	-2
Cc1ccc2nc(NC3=NC4(CCCC4)C4=C(CCCC4=O)N3)oc2c1	x	x	2970	-7	0	3
CCN(CC)S(=O)(=O)c1ccc(C(=O)Nc2ccc(Cc3ccncc3)cc2)cc1	9	-2	3431	-8	-1	3
CCOc1ccccc1NC(=O)CS(=O)(=O)c1cn(CC(=O)N2CCOCC2)c2ccccc12	13	1	5858	7	0	12
COc1ccc(NC(=O)CN2C(=O)C(C)Oc3ccccc32)c(OC)c1 (centres undefined)	19	2	8147	1	0	3
CC(=O)Oc1ccc2c(=O)c(N3C(=O)c4ccccc4C3=O)c(C)oc2c1	-7	7	2475	3	0	-3
CC(NC(=O)OCc1ccccc1)C(=O)NCC1CCCO1 (centres undefined)	10	-3	22834*	-1	1	2
CCOC(=O)c1c(NC(=O)COC(=O)c2cnc(C)cn2)sc(C(=O)N(C)C)c1C	x	-1	16695*	-11	-80	-106
C=CCn1c(SCC(=O)Nc2cc(C)nn2-c2ccccc2)nnc1C1CCCCC1	-6	-13	23513*	-3	u	-5
O=C(NCC(c1ccco1)N1CCc2ccccc21)c1ccccc1 (centres undefined)	x	-12	u	2	2	5
Cc1ccc(F)cc1C(=O)N1CCCC(c2cc(C(=O)NCc3ccccc3)no2)C1 (centres undefined)	x	x	3855	-1	0	-1
SMILES	DUSP3 inh	MazEF act	Bead autofluor	Anthrax LF prot	BoNT-A LC inh2	BoNT-F LC inh
Cc1nc(CNS(=O)(=O)c2cc(C)c(C)cc2C)cs1	-12	-1	2187	-3	2	7
O=C1NN(c2cccc(Br)c2)C(=O)/C1=C\c1ccc(N2CCOCC2)cc1	53*	4	4191	-2	-1	-27
COc1ccc(CCN2C(=O)CC(Sc3ncccc3C(=O)O)C2=O)cc1OC (centres undefined)	8	2	23415*	2	0	1
N#Cc1c(N)nc2c(c1-c1ccncc1)CCCCCC2	x	-19	23466*	-3	-1	-2
Cc1ccc(S(=O)(=O)N2CCCC(C(=O)NCCCN3CCCCC3C)C2)cc1 (centres undefined)	-8	1	25210*	2	2	0
Cc1cccc(Cc2nnc(CCC(=O)NCc3cnc4ccccn34)o2)c1	13	-5	2584	0	-1	-2
Cn1ncc2cc(NC(=S)NC(=O)c3ccccc3)ccc21	37	5	17054*	-2	-2	-7
COc1ccc(CCNC2CC(=O)N(C)C2=O)cc1OC (centres undefined)	16	0	24224*	-2	-2	-2
CN(CC(=O)Nc1ccc(F)c(F)c1F)C(=O)CCCc1nc2ccccc2c(=O)[nH]1	x	-4	8826	6	2	3
COc1nc(-c2ccccc2)ccc1-c1noc(-c2cccnc2)n1	-24	-21	23960*	-2	-2	-5
COc1ccc(CC(=O)N2CCN(c3cccc(C)c3C)CC2)cc1	9	-4	4224	-4	-3	9
Cc1nc(SCC(=O)Nc2ccc3c(c2)OCCO3)c2oc3ccccc3c2n1	25	54*	20676*	1	0	0
O=C(CSc1nc2ccccc2c(=O)n1Cc1ccccc1)NCc1ccco1	3	-4	10801	-2	0	-2
CC1CC2(O)c3no[n+]([O-])c3CCC2N1O (centres undefined)	7	3	22460*	-1	2	3
COc1ccc(N(C)C(=O)Cc2c(C(=O)O)[nH]c3ccccc23)cc1	-15	9	3516	8	-2	-1
CC[C@]12c3[nH]c4cc(-c5ccco5)ccc4c3CCN1C(=O)[C@@H](CC(=O)NCCCN(C)C)C[C@@H]2C(=O)N1CCN(C(=O)c2ccco2)CC1	x	53*	2985	2	0	-6
O=C(Nc1ccccc1C(=O)NCc1ccccc1)c1ccccc1	10	0	22302*	-3	2	3
Cc1ccc(C)n1-c1ccc(-n2cnnn2)cc1	7	0	16233*	0	1	0
COc1nc(-c2ccc(C)cc2)ccc1-c1noc(-c2ccco2)n1	36	-19	4596	5	1	-3

From PubChem
